# In all, about 390,000 compounds went through this assay and about 17,000 (4.4%) were called active. Not shown: some 8% with an inconclusive outcome. The call rests on the fitted dose curve; in most records, active means well fitted inhibition curve with a large enough effect; inconclusive means small, poorly fitted or top-dose-only effect; inactive means no such curve, though single readings can be large or run the other way. What follows is part of a selection rich in actives, with near analogues and random picks from the rest. Where a call stands in place of a potency, no number is given.
# Target: Lysine-specific demethylase 4A (Homo sapiens) (UniProt O75164)
# Sequence (O75164 whole entry, looked up, the tested form may be a part): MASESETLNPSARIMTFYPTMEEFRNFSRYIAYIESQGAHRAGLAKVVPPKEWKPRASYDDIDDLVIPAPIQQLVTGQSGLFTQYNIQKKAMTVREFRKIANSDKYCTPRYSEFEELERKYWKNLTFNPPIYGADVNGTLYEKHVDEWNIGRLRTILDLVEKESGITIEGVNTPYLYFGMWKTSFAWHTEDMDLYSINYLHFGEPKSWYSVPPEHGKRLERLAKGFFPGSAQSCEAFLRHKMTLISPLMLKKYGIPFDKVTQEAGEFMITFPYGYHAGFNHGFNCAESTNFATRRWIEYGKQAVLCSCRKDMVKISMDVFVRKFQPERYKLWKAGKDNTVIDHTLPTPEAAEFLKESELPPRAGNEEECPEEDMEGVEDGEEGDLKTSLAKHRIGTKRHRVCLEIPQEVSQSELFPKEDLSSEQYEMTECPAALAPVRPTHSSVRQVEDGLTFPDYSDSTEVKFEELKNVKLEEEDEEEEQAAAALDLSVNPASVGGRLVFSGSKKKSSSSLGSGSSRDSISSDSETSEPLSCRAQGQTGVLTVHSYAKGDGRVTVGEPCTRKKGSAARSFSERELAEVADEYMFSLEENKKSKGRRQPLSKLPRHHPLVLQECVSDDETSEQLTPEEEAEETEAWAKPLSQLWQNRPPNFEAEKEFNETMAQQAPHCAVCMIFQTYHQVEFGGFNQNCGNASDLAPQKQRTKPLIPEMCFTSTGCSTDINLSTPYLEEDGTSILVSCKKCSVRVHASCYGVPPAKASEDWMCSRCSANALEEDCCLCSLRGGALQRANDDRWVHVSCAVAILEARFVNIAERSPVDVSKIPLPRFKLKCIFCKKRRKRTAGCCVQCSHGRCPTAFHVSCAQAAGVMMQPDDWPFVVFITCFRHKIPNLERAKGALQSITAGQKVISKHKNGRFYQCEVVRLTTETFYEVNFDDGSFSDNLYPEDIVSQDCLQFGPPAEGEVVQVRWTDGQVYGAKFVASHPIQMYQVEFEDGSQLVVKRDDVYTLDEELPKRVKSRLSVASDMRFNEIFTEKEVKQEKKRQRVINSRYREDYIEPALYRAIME
# Test: qHTS Assay for Inhibitors of JMJD2A-Tudor Domain; further: nearly all actives have a fitted effect of over 50% in size
# Details: AlphaScreen JMJD2A-Tudor / H3K4me3 peptide binding; series mostly up to 114 µM
# Potency means the concentration at half of the fitted maximal effect.
row,Structure (SMILES),Potency
1,O=C(Cn1nnc(-c2ccc3c(c2)OCO3)n1)NCc1ccco1,inactive
2,COc1cc(CNCCSc2nnnn2C)ccc1OCc1c(F)cccc1Cl,inactive
3,CCn1cc(C(=O)OCC(=O)Nc2cc(C)cc(C)c2)c(=O)c2ccc(C)nc21,inactive
4,CCOC(=O)Cc1csc(NC(=O)CSc2ccc(Br)cc2)n1,inactive
5,CCN(CC)S(=O)(=O)c1cccc(NC(=O)c2ccc(S(=O)(=O)N3CCCC3)cc2)c1,inactive
6,COc1ccc(OCC(=O)OCCN(C)C)cc1,inactive
7,O=C(CSc1nnc(-c2ccncc2)n1-c1ccccc1)Nc1ccc(Cl)c(Cl)c1,inactive
8,Cc1ccc(OCCSc2nc3ccc(NC(=O)COc4ccc(C)cc4)cc3s2)cc1,inactive
9,Cc1cc(C)cc(NC(=O)CCS(=O)(=O)c2cc3c4c(c2)CCN4C(=O)CC3)c1,inactive
10,COc1ccc(-c2noc(CSc3nc4ccc(C)cc4[nH]3)n2)cc1,inactive
11,C=CCn1c(CCc2ccc(OC(C)C)cc2)n[nH]c1=S,inactive
12,COc1ccc(C2=CC(c3ccccc3Cl)n3nc(-c4ccc(Cl)cc4)nc3N2)cc1 (configuration not stated),inactive
13,O=C(CC1SC(N2CCOCC2)=NC1=O)Nc1ccccc1F (configuration not stated),inactive
14,COc1ccc(Cn2c(=S)[nH]c3cc(C(=O)NCCCN4CCOCC4)ccc3c2=O)cc1,inactive
15,Cn1cnnc1SCC(=O)Nc1ccc(N2CCOCC2)cc1,inactive
16,CCSc1ncc(Cl)c(C(=O)Nc2c(C(=O)c3ccccc3)oc3ccccc23)n1,inactive
17,CCOc1ccc(N(C)Cc2cc(=O)oc3ccc(OC)cc23)cc1,14.1 µM (active)
18,Cc1ccccc1CNC(=O)C(=O)NCC(c1cccs1)S(=O)(=O)c1cccs1 (configuration not stated),inactive
19,C/C(=N\Nc1ccc(Cl)nn1)c1ccccc1O,inactive
20,Cc1ccccc1CSCCNC(=O)C1CCN(S(=O)(=O)Cc2ccccc2)CC1,inactive
21,Oc1ccccc1-c1nc(/C=C/c2ccc(F)cc2)no1,inactive
22,COc1cccc(NC(=O)C(=O)NCC(c2ccc3c(c2)OCO3)N2CCN(C)CC2)c1 (configuration not stated),inactive
23,COc1ccccc1CNC(=O)CCn1c(=O)c2ccccc2n(CC(=O)Nc2cccc(Cl)c2)c1=O,inactive

row,Structure (SMILES),Potency
1,Cc1ccc2nc(COc3ccccc3NC(=O)Nc3ccc(F)c(Cl)c3)cc(=O)n2c1,inactive
2,CC(=O)Nc1cccc(OCC(=O)/C=C2\N(C)c3ccccc3C2(C)C)c1,inactive
3,c1ccc(C2CNCc3c2ccc2ccccc32)cc1 (configuration not stated),inactive
4,COc1ccc(CNC(=O)C2CCCC2)cc1,inactive
5,COc1ccc(Cl)cc1NC(=O)CN(C)Cc1ccc(OC)c(OC)c1,1.26 µM (active)
6,Cc1ccc(Oc2c(C(F)(F)F)oc3c(CN4CCCCC4)c(O)ccc3c2=O)cc1,inactive
7,Cc1ccc(-n2nc(CO)c(C(=O)NCCc3ccccc3)n2)cc1,inactive
8,C[N+]1(CCNC(=O)/C=N/O)CCCCC1,50.1 µM (active)
9,Cc1ccc(-c2nnc(Nc3cccc(Br)c3)c3ccccc23)cc1S(=O)(=O)NCC1CCCO1 (configuration not stated),inactive
10,CCOC(=O)c1ccc(NC2=CC(c3ccc(OCC)cc3)N(c3ccc(C(=O)OCC)cc3)C2=O)cc1 (configuration not stated),inactive
11,CCOc1cccc2c1N[C@@H](c1ccc(C(=O)O)cc1)[C@H]1CC=C[C@@H]21,22.4 µM (active)
12,Cc1ccc(C)c(S(=O)(=O)c2nnn3c2nc(N2CCOCC2)c2sccc23)c1,inactive
13,Cc1cccc(C)c1OCCN1CCOCC1,28.2 µM (active)
14,CN(C)c1ccc(C2N(C)C(=O)c3ccccc3N2C)cc1 (configuration not stated),inactive
15,Cc1ccccc1CNC(=O)c1ccc(NC(=O)N2CCCCc3ccccc32)cc1,inactive
16,Nc1nnnn1/N=C/c1cccs1,inactive
17,CC(CN1CCC(n2nccc2NC(=O)C2CCCC2)CC1)c1ccccc1 (configuration not stated),inactive
18,Cc1nn(C)cc1C(=O)NNC(=S)Nc1ccc(Cl)cc1,inactive
19,COCCCNCCOCCOc1ccc(Cl)cc1Br,1.78 µM (active)
20,COc1cccc(NC(=O)CN2C(=O)c3ccccc3Sc3ncccc32)c1,inactive
21,CC(C)c1ccc(C2C(C#N)=C(N)Oc3c2oc(CO)cc3=O)cc1 (configuration not stated),inactive
22,COc1ccc(-n2c(C)cc(C(=O)CSc3nnc(-c4cccs4)o3)c2C)cc1,56.2 µM (active)
23,CC(=O)N1c2ccc(S(=O)(=O)NCCC(=O)N(C)C3CCCCC3)cc2CC1C (configuration not stated),14.1 µM (active)

row,Structure (SMILES),Potency
1,Cc1ccc(NC(=O)NC(=O)N(C2CCCCC2)S(=O)(=O)c2ccccc2)cc1,70.8 µM (active)
2,CCC(=O)N1CCc2cc(CNC(=O)Nc3ccccc3Cl)ccc21,inactive
3,Cc1ccc(C)c(OCC(=O)Nc2sc3c(c2C#N)CCCC3)c1C,inactive
4,COC(=O)c1ccc(NC(=O)c2cc(S(=O)(=O)N3CCC(C)CC3)cn2C)cc1,inactive
5,Cc1cc(C)c(S(=O)(=O)N2CCOCC2)cc1C,11.2 µM (active)
6,COc1ccc(C(=O)COC(=O)C(O)c2ccccc2)c(OC)c1 (configuration not stated),inactive
7,Cc1ccc(NC(=O)Cc2ccc(NC(=O)N3CCCCc4ccccc43)cc2)cc1,inactive
8,N=c1c2c3c(sc2ncn1CCCN1CCOCC1)CCCCC3,inactive
9,Nc1ccccc1SC(C[N+](=O)[O-])c1ccccc1 (configuration not stated),6.31 µM (active)
10,Nc1ccc2[nH]c(=S)sc2c1,3.55 µM (active)
11,CCCCN(C)c1nnc(NC(=O)Nc2ccc(Br)c(C)c2)s1,inactive
12,COCCCNC(=S)NC(=O)c1ccc([N+](=O)[O-])cc1,inactive
13,Cc1ccc(CSCC2Nc3ccc(C(=O)N4CCN(c5ccc(F)cc5)CC4)cc3NC2=O)cc1 (configuration not stated),22.4 µM (active)
14,O=C(Nc1ccccc1Br)c1cc(CN2CCCC2)on1,inactive
15,CC1CCc2noc(NC(=O)c3ccc([N+](=O)[O-])cc3)c2C1 (configuration not stated),inactive
16,Cc1cccc2c1-c1sc(C(=O)Nc3ccc(F)cc3F)cc1CO2,inactive
17,COc1ccc(-n2c(=O)[nH]c3cc(C(=O)NCCc4ccc(OC)c(OC)c4)ccc3c2=O)c(OC)c1,inactive
18,CCOC(=O)C(NC(C)=O)C(=O)Nc1ccc(OC)cc1 (configuration not stated),inactive
19,COCCCNC(=O)[C@H]1N2C(=O)c3ccccc3C2SC1(C)C (some centres not stated),22.4 µM (active)
20,CC(=O)N1CCN(CC(=O)Nc2ccc(C)c(F)c2)CC1,17.8 µM (active)
21,CCOc1ccc(NC(=O)CSc2c3c(nc4ccccc24)CCCC3)cc1,inactive
22,CCCn1c(C)cc(-c2csc(NC(=O)CCc3nc4ccccc4c(=O)[nH]3)n2)c1C,inactive
23,CN(C)c1nccc(NCc2ccccc2)c1C#N,inactive

row,Structure (SMILES),Potency
1,CSc1nc(C)cc(SC(C(C)=O)C(=O)Nc2ccccc2)n1 (configuration not stated),56.2 µM (active)
2,CCN(C(=O)CSc1nnc(C)n2c1cc1occc12)c1ccccc1,inactive
3,Cc1cc(C)c(-c2n[nH]c3c2C(c2ccccc2F)N(CCO)C3=O)c(O)c1 (configuration not stated),inactive
4,Fc1cccc(-n2ncc3c2ncn2nc(-c4ccccc4Cl)nc32)c1,inactive
5,O=C(CCSCc1cccc(F)c1)NCc1ccccc1,inactive
6,Cc1ccc2c(c1)N(C(=O)Nc1ccc(Br)cc1F)CCO2,inactive
7,CCOC(=O)c1c(SCC(=O)Nc2cccc(C)c2C)nc(=O)[nH]c1C,inactive
8,Cc1ccc(OCC(=O)OCc2cc(=O)n3nc(C4CC4)sc3n2)cc1C,inactive
9,O=C(c1cccc(Br)c1)N1CCN(Cc2cc(=O)n3nc(-c4ccccc4)sc3n2)CC1,inactive
10,CCOC(=O)C1=C(CN2CCc3ccccc32)NC(=O)NC1c1cc(C)ccc1C (configuration not stated),inactive
11,CCOC(=O)c1cnc2c(C)cc(C)cc2c1Nc1ccc(N2CCOCC2)cc1,35.5 µM (active)
12,COc1ccccc1NC(=O)c1cc(S(=O)(=O)NCCc2ccccc2)ccc1F,inactive
13,COC(=O)c1cc2occc2n1Cc1nc(-c2ccc(C)cc2)oc1C,inactive
14,Cc1ccc(Nc2ccccc2N)cc1,44.7 µM (active)
15,COc1ccc(Cn2c(=O)c3oc4ccccc4c3n(CC(=O)Nc3ccc(F)cc3F)c2=O)cc1,inactive
16,CCOc1ccc(CC(=O)NCCc2csc3nc(-c4ccccc4F)nn23)cc1,inactive
17,COc1ccc(NC(=O)Cn2c(=O)cc(C)c3c(C)nn(-c4cccc(Cl)c4C)c32)cc1OC,inactive
18,CCN(CC)CCOCCOc1ccc(Cl)c2ccccc12,25.1 µM (active)
19,CC(C(=O)NC1CCS(=O)(=O)C1)N1C(=O)/C(=C/c2ccc(Cl)cc2)SC1=S (configuration not stated),56.2 µM (active)
20,COc1cccc(-c2nc(S(=O)(=O)c3ccc(C)cc3)c(NCc3ccccc3)o2)c1,inactive
21,COc1ccc(C(=O)c2oc3ccc(Br)cc3c2NC(C)=O)cc1,inactive
22,COc1cc(OC)c(NC(=O)c2c3c(nn2C)-c2ccccc2SC3)cc1Cl,inactive
23,CC(C)=CCCC1(C)C=Cc2c(ccc3c2[nH]c2cc(O)c(C)cc23)O1 (configuration not stated),44.7 µM (active)

# — PubChem BioAssay AID504339 (National Center for Advancing Translational Sciences (NCATS), 2011)
